SMILES strings stand for the structures. In all, about 94,000 compounds went through this assay and about 390 (0.41%) were called active. Only a selection was taken, and actives are over-represented in it overall. Unmarked numbers belong to inactive results.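 Rule for the calls: active = cell count reduction more than 3 SD above the screen-wide mean (cut at about 70% in these data); inactive = the rest.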

The test is described as follows: HUVEC cell count loss after compound exposure – imaging, Hoechst nuclear count, IL-1B stimulus, cytotoxicity control for IL-1B NFkB translocation project, primary screen (AID 845).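 Note: normalized per plate to untreated control cells as the no-loss baseline.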 Particulars: IL-1B stimulated, at 2 µM, active compounds read high.
In the case of `Cc1nc2c(-c3ccccc3)c(C)[nH]n2c(=O)c1Cl`, the cell count reduction is 86.7% (active).

In the case of `Cc1ccc(O/C=C2\OC(=O)c3ccccc32)cc1`, the cell count reduction is -34.7%.

Turning to `COc1ccc(-c2nnc(SCC(=O)c3ccc4c(c3)OCCO4)o2)cc1`, the cell count reduction was -13.4%.

Turning to `Cc1c(C(=O)NCc2ccccc2)cnn1-c1ccccc1`, the cell count reduction is -8.5%.

In the case of `CC/C(O)=N\S(=O)(=O)c1ccc(N=NN(C)C)cc1`, the cell count reduction is -5.3%.

Take `O=[N+]([O-])c1ccc(Oc2ccc(F)cc2Br)c2ccncc12`: the cell count reduction was 5.4%.

As to `CCCCOC(=O)Nc1sc2nc(C)cc(C)c2c1-n1cccc1`, the cell count reduction was -2.8%.

On to `O=C(NCc1cccnc1)Nc1ccccc1F`, for which the cell count reduction was 30.7%.

On to `N#CC1=C(SCc2ccc(C#N)cc2)N=C(N)C(c2nc(-c3ccccc3)cs2)C12CCCCC2` (configuration not stated), for which the cell count reduction is 25.2%.

For `CC12CCC(C(=O)N3CCN(c4ncccn4)CC3)(c3nc4ccccc4nc31)C2(C)C` (configuration not stated), the cell count reduction is 82.1% (active).

As to `CCOc1cc(NC(=O)c2cnccn2)c(OCC)cc1NC(=O)c1ccc(C)cc1`, the cell count reduction is -42.4%.

Regarding `C/C=C/C(=O)Nc1nnc(C(C)C)s1`, the cell count reduction was 7.2%.

As for `N=c1oc2ccccc2cc1C(=O)N/N=C/c1ccccc1`, the cell count reduction was 23.4%.

On to `Cc1cc(=O)n2nc(N3CCCC(C(=O)N4CCN(C)CC4)C3)sc2n1` (configuration not stated), for which the cell count reduction is 85.7% (active).

As for `CC1CCCCN1S(=O)(=O)c1ccc(C(=O)Nc2nnc(-c3cccs3)o2)cc1` (configuration not stated), the cell count reduction was -4.4%.

For `Cc1ccc(S(=O)(=O)N(c2cccc(C)c2)C2CCS(=O)(=O)C2)cc1` (configuration not stated), the cell count reduction is 5.1%.

`Cc1ccc(Oc2ccc3c(c2)C(=O)N(c2cccc4cccnc24)C3=O)cc1`: the cell count reduction was -63.9%.

Regarding `COCC(C)NC(=O)c1ccc(-n2nc(C(F)(F)F)cc2-c2cccs2)cc1` (configuration not stated), the cell count reduction is -9.2%.

For the compound `Cc1cccc(N(CC(=O)N2CCOCC2)S(C)(=O)=O)c1`, the cell count reduction is -61.2%.

On to `CN(C(=O)CSc1nc(C2CC2)nc2ccccc12)c1nc(-c2ccccc2)cs1`, for which the cell count reduction is 0.9%.

As for `O=C(Cc1ccc(S(=O)(=O)N2CCCC2)s1)NC1CCCCCC1`, the cell count reduction was -2.6%.

As for `Cc1ccccc1OCC(=O)NCC(=O)OCC(=O)c1ccc2ccccc2c1`, the cell count reduction was 13%.

For `COc1ccc(/C=C(/NC(=O)c2ccc(C)cc2)c2nc3ccccc3[nH]2)cc1OC`, the cell count reduction was -9.1%.

On to `CNC(=S)N1N=C(c2ccccc2)CC1c1ccc(Br)cc1` (configuration not stated), for which the cell count reduction is -18.6%.

`CC1(C)N=C(c2ccccn2)C(C)(C)N1O`: the cell count reduction is 10.6%.

Take `COc1cccc(NC(=O)c2nn(C34CC5CC(CC(C5)C3)C4)cc2[N+](=O)[O-])c1`: the cell count reduction was -1.4%.

`Cc1cc(C)c(OCC(=O)N/N=C/c2ccco2)c(C)c1`: the cell count reduction is 19.3%.

In the case of `COc1cc(C)nc(N2CCCC(C(=O)NCC(C)C)C2)n1` (configuration not stated), the cell count reduction was -46.9%.

For the compound `O=C(NNC(=O)c1cccnc1)Nc1ccccc1`, the cell count reduction is 19.6%.

On to `CCCC(O)(c1ccc(OC)cc1)C(CN(C)C)c1ccccc1` (configuration not stated), for which the cell count reduction is -16.3%.

For the compound `O=C(CN1CCCCCC1)N1c2ccccc2Sc2ccc(C(F)(F)F)cc21`, the cell count reduction is -33.3%.

In the case of `O=C(C(NS(=O)(=O)c1cccc2nsnc12)c1ccccc1)N1CCN(c2ccccn2)CC1` (configuration not stated), the cell count reduction was -35.8%.

With `COc1ccc(S(=O)(=O)N2CCCC(C(=O)N3CCN(C)CC3)C2)cc1C` (configuration not stated), the cell count reduction was -33.6%.

`COc1ccc(C)cc1NC(=O)CCS(=O)(=O)c1cccc2nonc12`: the cell count reduction is 0.3%.

As for `C=CCOc1ccc(Cl)cc1CNCCCN1CCOCC1`, the cell count reduction is 6.4%.

On to `COc1ccc2c(c1OC)C(=O)c1ccccc1C2=O`, for which the cell count reduction is -3.8%.

Turning to `O=C1c2ccccc2C(=O)c2c1cccc2N1CCN(CCO)CC1`, the cell count reduction is -12.4%.

For `Nc1ccc(C(=O)OCC(=O)NC2CCCc3ccccc32)cc1[N+](=O)[O-]` (configuration not stated), the cell count reduction is -106%.

Turning to `O=C(O)CCCCc1nc2ccccc2s1`, the cell count reduction is 0.3%.

As to `O=c1[nH]n(-c2cccc(Cl)c2)c2ncccc12`, the cell count reduction is -27.9%.

In the case of `COCCCNC(NC(=O)c1ccc(C)cc1)C(Cl)(Cl)Cl` (configuration not stated), the cell count reduction is -35.5%.

Regarding `Cc1cccn2c(=O)c(/C=C(\C#N)S(=O)(=O)c3ccc(Cl)cc3)c(N3CCC(C(N)=O)CC3)nc12`, the cell count reduction was 28.1%.

As for `COc1ccc(C(C#N)Nc2ccc(C)cc2)cc1` (configuration not stated), the cell count reduction is -28.6%.

Turning to `CCOC(=O)C1(S(=O)(=O)c2ccc(Cl)cc2)CCN(Cc2ccccc2)CC1`, the cell count reduction was -78.7%.

Regarding `COC(=O)c1cc(NC(=O)CC2C(=O)NCCN2C(=O)c2ccc(F)cc2)cc(C(=O)OC)c1` (configuration not stated), the cell count reduction was -3.7%.

Take `Cc1nc(SCC(=O)N2CCc3ccccc3C2)c2c(C)c(C)sc2n1`: the cell count reduction was -25.7%.

As for `CCCOC(=O)Nc1sc2c(c1C(=O)OCC)CCC2`, the cell count reduction was 11.4%.

Take `O=C(c1ccccc1-c1ccccc1)N1CCOCC1`: the cell count reduction was -0.4%.

For the compound `Cc1ccc(Nc2nnc(SCc3ccccc3)s2)cc1`, the cell count reduction was 22.5%.

As to `O=C1/C(=C\Nc2ccccc2)CCN1c1ncccn1`, the cell count reduction was -32.2%.

Consider `CCc1c(O)nc(SCC(=O)Nc2ccccc2)n(C(C)CC)c1=O` (configuration not stated), for which the cell count reduction was -2.8%.

Take `CCOC(=O)COc1cc(OCC(=O)OCC)c2c(=O)cc(-c3ccccc3)oc2c1`: the cell count reduction was 7.8%.

Consider `CNS(=O)(=O)c1cnccc1N1CCN(c2cccc(C)c2)CC1`, for which the cell count reduction was -0.7%.

In the case of `C=C(C)c1cccc(C(C)(C)NC(=O)N2CCN(c3ncccn3)CC2)c1`, the cell count reduction was 22.8%.

Consider `O=C(NC1=NCCS1)[C@H](Cc1ccccc1)N1C(=O)c2ccccc2C1=O`, for which the cell count reduction was -5.1%.

For `Cc1ccc(SCC2=NNC(=O)C2)cc1`, the cell count reduction is -29.7%.

Turning to `Cc1[nH]n(-c2cccc(Cl)c2)c(=O)c1-c1ccc(Cl)cc1`, the cell count reduction is -1.3%.

In the case of `O=C(Cc1ccccc1)Nc1c(C(=O)N2CCCCCC2)cnn1-c1ccccc1`, the cell count reduction is -8.3%.

Consider `O=C(Nc1cccn(Cc2c(Cl)cccc2Cl)c1=O)c1ccc(Cl)cc1`, for which the cell count reduction is -1.3%.

For `Cc1ccc(NC(=S)NC(=O)c2ccc(-c3ccccc3)cc2)cc1`, the cell count reduction is -7.3%.

`O=C(CN1CCCCCC1)Nc1ccc(Br)cc1Br`: the cell count reduction is 6.4%.

As for `CSc1ccc(C#N)cc1NC(=O)c1ccc(Cl)cc1`, the cell count reduction was -20.7%.

For the compound `Cc1nc(SCC(=O)c2ccccc2)c([N+](=O)[O-])[nH]1`, the cell count reduction was -10.8%.

For the compound `COc1cc(OC)nc(NC(=O)CCl)n1`, the cell count reduction was -85.3%.

As for `COc1ccc(S(=O)(=O)Nc2ccc3c(c2)OCO3)cc1Cl`, the cell count reduction is 81.3% (active).

As for `O=[N+]([O-])c1ccccc1/C=N/n1c(COc2ccccc2)n[nH]c1=S`, the cell count reduction was -18.2%.

As for `COc1ccc(C)cc1S(=O)(=O)Nc1cccc(Cl)c1Cl`, the cell count reduction is 6.2%.

In the case of `COc1ccc(Nc2nc(-c3ccccc3)cs2)cc1`, the cell count reduction is 3.5%.

Consider `CCCc1ccc(OCC(=O)NNC(=S)NC(=O)c2ccco2)cc1`, for which the cell count reduction was -2.4%.

For `CCCNC(=O)N1CCN(C(=O)NCCC)CC1`, the cell count reduction is 4.6%.

Turning to `CC(C(=O)Nc1ccccc1-c1ccccc1)N1CCOCC1` (configuration not stated), the cell count reduction was 91.2% (active).

As for `O=C(Nc1nnc(SCc2ccccc2)s1)c1ccco1`, the cell count reduction was -6.4%.

Turning to `COc1ccc(-c2cc(C(=O)NCc3ccco3)no2)cc1OC`, the cell count reduction was 3%.

Turning to `CCCC(=O)Nc1nc2ccc(NC(=O)c3cccnc3)cc2s1`, the cell count reduction was -12.3%.

For the compound `CCOC(=O)c1ccc2c(c1)nc(C)n2CC`, the cell count reduction is 8.9%.

Take `COc1ccc(-c2cc(C(=O)n3cnc4ccccc43)c3ccccc3n2)cc1`: the cell count reduction is -10%.

For `Cn1c(=O)c2c(ncn2CC(COCc2ccccc2Cl)OCc2ccccc2Cl)n(C)c1=O` (configuration not stated), the cell count reduction is 8.7%.

With `O=C(CNC(=O)Cc1ccccc1)NCC(=O)OCC(=O)c1ccccc1Cl`, the cell count reduction was -68.8%.

On to `CC(=O)c1nn(-c2cccc(Br)c2)cc1C(=O)c1cccc2ccccc12`, for which the cell count reduction was -1.6%.

As to `Cc1cccc(C)c1NC(=O)c1ccc(CN2CCc3ccccc3C2)cc1`, the cell count reduction is -6.8%.

With `CCOC(=O)c1c(NC(=O)/C=C/c2ccco2)sc(C)c1C`, the cell count reduction was -43.8%.

Take `CCOCC(=O)Nc1sc2c(c1C(=O)OCC)CCCC2`: the cell count reduction is 92% (active).

With `c1cnc(Nc2nc(-c3ccc4ccccc4c3)cs2)nc1`, the cell count reduction was 22.7%.

As for `CCOc1ccc(CN2CCCN(C)CC2)cc1`, the cell count reduction was -10.1%.

Regarding `CCOc1ccccc1NC(=O)C1CCCN(C(=O)Nc2ccccc2)C1` (configuration not stated), the cell count reduction was -30.5%.

`CCC(C(=O)NCc1ccc(OC)cc1)n1nc(C)n2c(cc3occc32)c1=O` (configuration not stated): the cell count reduction was 9.6%.

For `O=C(c1ccc(CN2CCOCC2)cc1)N1CCN(c2ccccc2F)CC1`, the cell count reduction is 2.7%.

Consider `Cc1nnc(SCC(=O)NC2CCCC2)s1`, for which the cell count reduction is 22.6%.

Turning to `Cc1ccc(OCC(=O)N2CCN(C(=O)c3cccnc3)CC2)cc1`, the cell count reduction was -38.8%.

For the compound `O=C(/C=C/Nc1ccccc1OC(F)(F)F)C(F)(F)F`, the cell count reduction was -22.1%.

On to `CC(Sc1nncn1C)C(=O)Nc1ccccc1-c1ccccc1` (configuration not stated), for which the cell count reduction is 35.5%.

Take `C=C(C)C(=O)Nc1cccc(C(C)=O)c1`: the cell count reduction was 1.7%.

As to `COc1ccc(F)cc1S(=O)(=O)Nc1ccc2c(c1)OCO2`, the cell count reduction is -1.3%.

Take `COCCCNC(=O)CN1CCN(Cc2ccccc2Cl)C1=O`: the cell count reduction was -10.5%.

`OC(CN1C2=NCCCN2c2ccccc21)c1ccc(Br)cc1` (configuration not stated): the cell count reduction is 8.9%.

`O=c1c2ccccc2nc2n1C(CSc1ccc(F)cc1)CN2` (configuration not stated): the cell count reduction is -9.2%.

With `CCc1cccc(C)c1N(C(=O)Cn1c(CO)nc2ccccc21)C(C)COC` (configuration not stated), the cell count reduction is -7.6%.

For the origin of these results see PubChem BioAssay AID845 (Columbia University Molecular Screening Center, 2007).
